# The source made the active and inactive calls. How the calls were made is not given here.
# Test system: HIV-1 nucleocapsid protein NCp7 (binding to TG oligonucleotide)
# Experiment: HIV Nucleocapsid (AID 346);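 further: potency is for inhibitors that block NC binding and lower polarization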
# Conditions: HIV-1 NC / fluorescein-TGTGTGTG probe, fluorescence polarization
# Summary of the method: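 Fluorescence polarization binding of 100 nM HIV-1 NC to 10 nM fluorescein-labelled TG4xF oligonucleotide. Buffer was Hepes pH 7.5 with 250mM NaCl, 1uM ZnCl2, TCEP and 2-mercaptoethanol. Compounds were incubated 1 hr at room temperature before the read.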
# Potency means the concentration at half of the fitted maximal effect.
row,SMILES,Potency
1,Cc1cccc(CNc2ncnc3ccc(-c4ccccc4CN(C)C)cc23)c1,> 20 µM (inactive)
2,CN(Cc1ccco1)c1ncnc2ccc(-c3cccc(C#N)c3)cc12,> 20 µM (inactive)
3,Cc1cnc(CNc2cc(-c3ccccc3CN(C)C)ncn2)cn1,> 20 µM (inactive)
4,Cc1cnc(CNc2ncnc3ccc(-c4ccc(C(=O)N(C)C)cc4)cc23)cn1,> 20 µM (inactive)
5,Cc1noc(C)c1C(=O)N1CCC2(CCCN(C(=O)Nc3cccc(F)c3)C2)CC1,> 20 µM (inactive)
6,Cn1cccc1C(=O)N1CCC2(CC1)CCN(c1ccccn1)CC2,> 20 µM (inactive)
7,COc1ccc2[nH]cc(CCNc3ncncc3-c3cccc(NS(C)(=O)=O)c3)c2c1,> 20 µM (inactive)
8,Cc1nc2cnc(N3CCOCC3)nc2n(C)c1=O,> 20 µM (inactive)
9,COc1ccccc1-c1ccc2ncnc(NCc3cccnc3)c2c1,> 20 µM (inactive)
10,CS(=O)(=O)Nc1cccc(-c2nc(Nc3ccc(F)cc3)c3ccccc3n2)c1,> 20 µM (inactive)
11,O=C(Oc1ccccc1)N1CCC[C@@]2(CCN(c3ccccn3)C2)C1,> 20 µM (inactive)
12,CN(C)Cc1ccccc1-c1nc(N2CCOCC2)c2ccccc2n1,> 20 µM (inactive)
13,CN1CCN(c2ncc3nc(CCc4ccccc4)c(=O)n(C4CC4)c3n2)CC1,> 20 µM (inactive)
14,Cc1nc2cnc(N(C)C)nc2n(C[C@H]2CCCO2)c1=O,> 20 µM (inactive)
15,CS(=O)(=O)N1CCC[C@@]2(CCN(c3ccccn3)C2)C1,> 20 µM (inactive)
16,CC(=O)N1CCC2(CCN(Cc3ccc(C#N)cc3)CC2)CC1,> 20 µM (inactive)
17,N#Cc1cccc(NC(=O)N2CCCC3(CCN(S(=O)(=O)c4ccccc4)CC3)C2)c1,> 20 µM (inactive)
18,COc1ccc(Oc2ncc3nc(C)c(=O)n(Cc4cccs4)c3n2)cc1,> 20 µM (inactive)
19,COc1ccccc1CN1CCCC2(CCNCC2)C1,> 4 µM (inactive)
20,COc1ccc(CNc2ncncc2-c2ccoc2)c(OC)c1,> 20 µM (inactive)
21,CS(=O)(=O)Nc1cccc(-c2nccc(-n3ccnc3)n2)c1,> 20 µM (inactive)
22,O=S(=O)(c1ccccc1)N1CCC2(CC1)CN(c1ccccn1)C2,> 20 µM (inactive)
23,O=C(c1cnccn1)N1CCC2(CCCN(Cc3ccncc3)C2)CC1,> 20 µM (inactive)
24,COCCn1c(=O)c(-c2cccc(C#N)c2)nc2cnc(Oc3ccccc3)nc21,> 20 µM (inactive)
25,CS(=O)(=O)Nc1cccc(-c2nc(N3CCNCC3)c3ccccc3n2)c1,> 20 µM (inactive)
